# Assay results from the supplement of paper PMC12350171.
# Structures can show the parent of a compound that is named as a salt. A number with no mark means an inactive call.
# What was measured:
# Settings in all cases: 20 µM
# [1] = tested on: Salmonella enterica typhimurium; experiment: growth AUC normalised to DMSO control (fraction of control); higher = less growth inhibition, active = hit call of the paper
# Outline: (§1)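 Hemin and NAD were added to the medium for Haemophilus parainfluenzae. All pathogens, after two anaerobic passages, were inoculated at a starting OD578 of 0.01 into pre-reduced mGAM plates with 20 μM compound and 1% DMSO under breathable seals, and OD578 was read hourly for 24 h in three biological replicates. AUC of each growth curve was obtained with the trapezoidal rule up to the exponential-to-stationary transition and normalised to DMSO controls from the same plate.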
# Shigella flexneri = experiment: as above
# Outline: as §1
# Vibrio cholerae = experiment: as above
# Outline: as §1
# [2] = tested on: Yersinia pseudotuberculosis; experiment: as above
# Outline: as §1
# P. vulgatus RND KO = experiment: growth AUC normalised to DMSO control (median) (fraction of control); higher = less growth inhibition, active = hit call of the paper
# Outline: (§2)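 Strains were passaged twice overnight without oxygen, then grown in mGAM in 96-well plates with each approved-drug library compound at 20 μM and 1% DMSO, starting at OD578 0.01. OD578 was read hourly for 24 h inside an anaerobic incubator. Curves were truncated at entry into stationary phase, and the trapezoidal-rule area under the curve was normalised to same-plate vehicle wells. The value is the median across three biological replicates.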
# P. vulgatus WT = experiment: as above
# Outline: as §2
# [3] = tested on: S. enterica typhimurium WT; experiment: as above
# Outline: as §2
# [4] = tested on: S. enterica typhimurium tolC KO; experiment: as above
# Outline: as §2
# 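For growth AUC normalised to DMSO control (median) in this document: active when median AUC fell below 0.1.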
SMILES,growth AUC normalised to DMSO control [1],growth AUC normalised to DMSO control (Shigella flexneri),growth AUC normalised to DMSO control (Vibrio cholerae),growth AUC normalised to DMSO control [2],growth AUC normalised to DMSO control (P. vulgatus RND KO),growth AUC normalised to DMSO control (P. vulgatus WT),growth AUC normalised to DMSO control [3],growth AUC normalised to DMSO control [4]
CC1=C(/C=C/C(C)=C/C=C/C(C)=C/C(=O)O)C(C)(C)CCC1 [Retinoic acid],1,0.994,1,0.998,0.996,0.992,1,0.993
CCN(CC)C(=O)/C(C#N)=C/c1cc(O)c(O)c([N+](=O)[O-])c1 [Entacapone],1.02,1.04,1.07,0.998,0.987,0.996,0.997,1
NCCCCCC(=O)O [Aminocaproic acid],0.999,1.06,1.07,1.02,1.07,1.1,1.02,1
N[C@@H](C(=O)N[C@@H]1C(=O)N2C(C(=O)O)=C(Cl)CS[C@H]12)c1ccccc1 [Cefaclor hydrate],0.492 (active),0.153 (active),1.03,0.209 (active),1.04,1.05,1.07,1.01
C[C@]12C=CC(=O)C=C1CC[C@@H]1[C@@H]2C(=O)C[C@@]2(C)[C@H]1CC[C@]2(O)C(=O)CO [Prednisone],1.01,0.994,1,1.01,1.02,1.02,0.994,0.999
CC(=O)Oc1ccccc1C(=O)O [Acetylsalicylic acid],1.04,1.04,1.09,1.02,1.01,1.01,1.01,1.01
CC(C)(C)NCC(O)c1ccc(O)c(CO)c1 (configuration not stated) [Salbutamol],0.985,0.97,0.984,0.985,0.985,0.956,0.992,0.997
CN(Cc1cc(Br)cc(Br)c1N)C1CCCCC1 [Bromhexine hydrochloride],0.998,1.01,0.714 (active),1.02,0.999,0.977,1,0.948
CC(CN1c2ccccc2Sc2ccccc21)N(C)C (configuration not stated) [Promethazine hydrochloride],0.983,1.03,0.961,0.957,0.718,0.682,1,0.98
CC#C[C@]1(O)CC[C@H]2[C@@H]3CCC4=CC(=O)CCC4=C3[C@@H](c3ccc(N(C)C)cc3)C[C@@]21C [Mifepristone],1.01,0.988,0.994,1.01,0.93,0.954,0.999,0.92
CN(C)c1nc(N(C)C)nc(N(C)C)n1 [Altretamine],1.01,1.06,1.05,1.02,1.01,0.998,1,0.99
C[C@@H]1C[C@H]2[C@@H]3C[C@H](F)C4=CC(=O)C=C[C@]4(C)[C@@]3(Cl)[C@@H](O)C[C@]2(C)[C@H]1C(=O)COC(=O)C(C)(C)C [Clocortolone pivalate],1.03,1.06,1.12,1.05,0.0165 (active),0.0896 (active),1.01,1.04
OCCN1C[C@H](O)[C@@H](O)[C@H](O)[C@H]1CO [Miglitol],0.991,0.971,0.986,0.991,1,0.995,1.01,0.988
CN(C)CCCSC(=N)N [Dimaprit dihydrochloride],0.991,1,0.986,1,0.99,0.999,1,1.01
CCC[C@H](N[C@@H](C)C(=O)N1[C@H](C(=O)O)C[C@@H]2CCCC[C@@H]21)C(=O)OCC [Perindopril],1.02,1.02,0.963,1.04,1.03,1.04,1.01,1
O=C1Cc2cc(CCN3CCN(c4nsc5ccccc45)CC3)c(Cl)cc2N1 [Ziprasidone  hydrochloride monohydrate],1.02,1.06,1.01,1,1.03,1.07,1.02,1
NC[C@H]1O[C@H](O[C@H]2[C@H](O)[C@@H](O[C@H]3O[C@H](CO)[C@@H](O)[C@H](N)[C@H]3O)[C@H](N)C[C@@H]2N)[C@H](N)C[C@@H]1O [Tobramycin],0.888 (active),0.794 (active),0.97,0.107 (active),1.03,1.05,0.969,0.995
CCN(CC)C(=O)N1CCN(C)CC1 [Diethylcarbamazine citrate],0.959,0.973,0.983,0.998,0.995,0.978,0.999,0.995
Nc1nc(=S)c2ncn([C@@H]3O[C@H](CO)[C@@H](O)[C@H]3O)c2[nH]1 [Thioguanosine],0.828 (active),0.0952 (active),0.957,0.826 (active),1.03,1.06,0.849,0.779
CNCCCN1c2ccccc2CCc2ccccc21 [Desipramine hydrochloride],0.974,0.946,0.957,0.986,0.947,0.976,0.964,0.925
NC[C@@H]1O[C@H](O[C@H]2[C@@H](O)[C@H](O[C@@H]3[C@@H](O)[C@H](N)C[C@H](N)[C@H]3O[C@H]3O[C@H](CN)[C@@H](O)[C@H](O)[C@H]3N)O[C@@H]2CO)[C@H](N)[C@@H](O)[C@@H]1O [Neomycin sulfate],1.01,1.04,1.05,1,1.02,1.01,0.999,1.03
COc1ccc([C@@H]2CC(=O)c3c(O)cc(O[C@@H]4O[C@H](CO[C@@H]5O[C@@H](C)[C@H](O)[C@@H](O)[C@H]5O)[C@@H](O)[C@H](O)[C@H]4O)cc3O2)cc1O [Hesperidin],1.03,1.04,1.07,1.01,1.03,1,1,1.01
COc1cc(C)c(/C=C/C(C)=C/C=C/C(C)=C/C(=O)O)c(C)c1C [Acitretin],0.995,1.02,0.985,0.99,0.944,0.956,1,0.998
C[C@]12CCC(=O)C=C1C=C[C@@H]1[C@@H]2CC[C@@]2(C)[C@H]1CC[C@@]21CCC(=O)O1 [Canrenone],1.01,1.06,1.03,1.01,1.07,1.1,1.01,0.939
C#C[C@]1(O)CC[C@H]2[C@@H]3CCC4=CCCC[C@@H]4[C@H]3CC[C@@]21C [Lynestrenol],0.997,0.973,1.01,0.972,0.945,0.976,1.02,1
NS(=O)(=O)c1cc2c(cc1C(F)(F)F)NC(Cc1ccccc1)NS2(=O)=O (configuration not stated) [Bendroflumethiazide],1,1.01,0.997,1.01,0.962,0.977,1.01,0.993
C[C@]12C=CC(=O)C=C1CC[C@H]1[C@@H]3C[C@@H](O)[C@](O)(C(=O)CO)[C@@]3(C)C[C@H](O)[C@@]12F [Triamcinolone],1,0.977,1,1,1.01,0.98,0.997,1.01
C=CCc1ccccc1OCC(O)CNC(C)C (configuration not stated) [Alprenolol hydrochloride],1.01,1.06,1.04,1.01,1.07,1.08,0.995,0.997
"C[C@H]1C[C@@H]2[C@H]([C@@H](O)C[C@@]3(C)[C@H]2CC[C@]3(O)C(=O)CO)[C@@]2(C)C=CC(=O)C=C12 [Methylprednisolone, 6-alpha]",0.997,0.998,0.997,0.993,0.96,0.982,1,1
